# Measured values taken from the supplement of paper PMC10849652.
# The full data set covers some 7,900 targets. This sample favours those with a hit. About 0.6% of all pairs of compound and target were hits.
# Compound: C1=CC=C(C=C1)[C@H](COC2=CC3=C(C=C2)NC(=O)N3)NC(=O)C4=CC=CN(C4=O)CC5=CC(=C(C=C5)F)F
# Assay: log2 fold change, soluble protein after heating vs DMSO (PISA); higher = thermal stabilisation; K562 cells, 10 uM, 30 min; active = over 0.2 and 3.5 SD of the protein, either way, in both replicates (recomputed)
# How it was run: (§1)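 Aliquots of K562 cells (2×10^6 cells/mL) treated with 10 μM compound for 30 min were heated for 3 min over 48°C-58°C. After pooling and extraction in PBS with 0.5% NP-40 at 4°C, soluble protein from a 21,000xg, 90 min spin was quantified by TMTpro 16plex LC-MS/MS with channel sums equalised. Thermal stability is expressed against control samples, from duplicates, as a log2 fold change.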
# Sequence of UniProt Q7L0Y3 (Q7L0Y3 whole entry, looked up): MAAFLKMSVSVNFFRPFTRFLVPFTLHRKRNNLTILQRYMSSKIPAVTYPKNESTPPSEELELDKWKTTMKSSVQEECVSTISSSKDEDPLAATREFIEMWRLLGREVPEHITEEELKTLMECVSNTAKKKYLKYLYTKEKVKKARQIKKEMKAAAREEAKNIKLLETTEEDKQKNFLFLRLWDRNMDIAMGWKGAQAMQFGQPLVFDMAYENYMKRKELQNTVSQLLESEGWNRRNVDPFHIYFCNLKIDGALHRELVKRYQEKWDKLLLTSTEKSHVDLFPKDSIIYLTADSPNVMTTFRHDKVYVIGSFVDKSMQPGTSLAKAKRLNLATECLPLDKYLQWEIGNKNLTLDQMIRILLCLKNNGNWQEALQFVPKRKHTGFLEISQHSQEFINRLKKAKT
# Sequence of UniProt A5PLN9 (A5PLN9 whole entry, looked up): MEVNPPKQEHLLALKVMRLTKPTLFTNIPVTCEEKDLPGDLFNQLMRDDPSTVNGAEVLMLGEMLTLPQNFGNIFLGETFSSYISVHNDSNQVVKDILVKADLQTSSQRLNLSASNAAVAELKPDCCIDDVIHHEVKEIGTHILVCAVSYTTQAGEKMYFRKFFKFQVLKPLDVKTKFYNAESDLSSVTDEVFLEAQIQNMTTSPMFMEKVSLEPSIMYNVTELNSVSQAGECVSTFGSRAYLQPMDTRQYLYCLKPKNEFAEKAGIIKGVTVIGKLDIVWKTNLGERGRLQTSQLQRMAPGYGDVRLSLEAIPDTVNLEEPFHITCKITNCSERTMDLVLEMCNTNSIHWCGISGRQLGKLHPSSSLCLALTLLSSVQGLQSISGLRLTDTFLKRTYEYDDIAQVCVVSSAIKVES
# Sequence of UniProt Q9UK41 (Q9UK41 whole entry, looked up): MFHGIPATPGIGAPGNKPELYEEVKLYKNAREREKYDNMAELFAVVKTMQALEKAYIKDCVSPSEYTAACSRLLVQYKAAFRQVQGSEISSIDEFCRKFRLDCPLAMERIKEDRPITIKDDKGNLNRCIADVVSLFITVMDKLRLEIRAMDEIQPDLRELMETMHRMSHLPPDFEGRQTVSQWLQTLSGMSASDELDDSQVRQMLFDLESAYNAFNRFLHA
# Sequence of UniProt Q7Z7E8 (Q7Z7E8 whole entry, looked up): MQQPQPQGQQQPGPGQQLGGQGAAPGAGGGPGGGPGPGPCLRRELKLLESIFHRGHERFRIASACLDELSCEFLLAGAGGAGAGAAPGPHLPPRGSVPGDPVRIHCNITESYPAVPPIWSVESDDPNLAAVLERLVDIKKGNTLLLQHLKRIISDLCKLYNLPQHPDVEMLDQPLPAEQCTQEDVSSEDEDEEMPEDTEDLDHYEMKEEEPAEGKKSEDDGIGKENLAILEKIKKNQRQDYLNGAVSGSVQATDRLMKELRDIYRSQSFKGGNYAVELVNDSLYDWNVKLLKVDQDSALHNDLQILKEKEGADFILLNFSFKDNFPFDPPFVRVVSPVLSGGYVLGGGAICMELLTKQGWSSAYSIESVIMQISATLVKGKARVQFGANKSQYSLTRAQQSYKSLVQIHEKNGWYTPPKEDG
# Sequence of UniProt Q9BZI7 (Q9BZI7 whole entry, looked up): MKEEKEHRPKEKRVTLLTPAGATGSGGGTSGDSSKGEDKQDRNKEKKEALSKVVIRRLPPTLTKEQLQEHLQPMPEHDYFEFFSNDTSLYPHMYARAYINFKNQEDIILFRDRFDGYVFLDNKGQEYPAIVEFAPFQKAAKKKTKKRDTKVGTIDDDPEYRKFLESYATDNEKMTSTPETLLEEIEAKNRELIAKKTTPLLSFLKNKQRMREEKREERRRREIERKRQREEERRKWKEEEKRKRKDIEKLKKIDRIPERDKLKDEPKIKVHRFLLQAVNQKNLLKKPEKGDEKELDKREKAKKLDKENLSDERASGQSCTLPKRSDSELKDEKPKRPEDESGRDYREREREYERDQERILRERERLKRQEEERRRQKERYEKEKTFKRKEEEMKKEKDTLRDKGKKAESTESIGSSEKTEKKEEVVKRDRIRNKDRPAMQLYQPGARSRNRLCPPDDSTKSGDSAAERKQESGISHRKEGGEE
# Sequence of UniProt Q5U3C3 (Q5U3C3 whole entry, looked up): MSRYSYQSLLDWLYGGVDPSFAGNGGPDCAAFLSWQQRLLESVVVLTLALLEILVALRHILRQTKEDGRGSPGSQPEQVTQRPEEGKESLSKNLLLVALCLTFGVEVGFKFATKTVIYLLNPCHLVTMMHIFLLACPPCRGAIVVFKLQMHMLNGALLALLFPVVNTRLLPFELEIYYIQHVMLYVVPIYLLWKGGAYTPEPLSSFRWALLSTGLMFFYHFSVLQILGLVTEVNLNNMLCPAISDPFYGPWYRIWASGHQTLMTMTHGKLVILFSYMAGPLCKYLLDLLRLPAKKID
# Sequence of UniProt Q9BZH6 (Q9BZH6 whole entry, looked up): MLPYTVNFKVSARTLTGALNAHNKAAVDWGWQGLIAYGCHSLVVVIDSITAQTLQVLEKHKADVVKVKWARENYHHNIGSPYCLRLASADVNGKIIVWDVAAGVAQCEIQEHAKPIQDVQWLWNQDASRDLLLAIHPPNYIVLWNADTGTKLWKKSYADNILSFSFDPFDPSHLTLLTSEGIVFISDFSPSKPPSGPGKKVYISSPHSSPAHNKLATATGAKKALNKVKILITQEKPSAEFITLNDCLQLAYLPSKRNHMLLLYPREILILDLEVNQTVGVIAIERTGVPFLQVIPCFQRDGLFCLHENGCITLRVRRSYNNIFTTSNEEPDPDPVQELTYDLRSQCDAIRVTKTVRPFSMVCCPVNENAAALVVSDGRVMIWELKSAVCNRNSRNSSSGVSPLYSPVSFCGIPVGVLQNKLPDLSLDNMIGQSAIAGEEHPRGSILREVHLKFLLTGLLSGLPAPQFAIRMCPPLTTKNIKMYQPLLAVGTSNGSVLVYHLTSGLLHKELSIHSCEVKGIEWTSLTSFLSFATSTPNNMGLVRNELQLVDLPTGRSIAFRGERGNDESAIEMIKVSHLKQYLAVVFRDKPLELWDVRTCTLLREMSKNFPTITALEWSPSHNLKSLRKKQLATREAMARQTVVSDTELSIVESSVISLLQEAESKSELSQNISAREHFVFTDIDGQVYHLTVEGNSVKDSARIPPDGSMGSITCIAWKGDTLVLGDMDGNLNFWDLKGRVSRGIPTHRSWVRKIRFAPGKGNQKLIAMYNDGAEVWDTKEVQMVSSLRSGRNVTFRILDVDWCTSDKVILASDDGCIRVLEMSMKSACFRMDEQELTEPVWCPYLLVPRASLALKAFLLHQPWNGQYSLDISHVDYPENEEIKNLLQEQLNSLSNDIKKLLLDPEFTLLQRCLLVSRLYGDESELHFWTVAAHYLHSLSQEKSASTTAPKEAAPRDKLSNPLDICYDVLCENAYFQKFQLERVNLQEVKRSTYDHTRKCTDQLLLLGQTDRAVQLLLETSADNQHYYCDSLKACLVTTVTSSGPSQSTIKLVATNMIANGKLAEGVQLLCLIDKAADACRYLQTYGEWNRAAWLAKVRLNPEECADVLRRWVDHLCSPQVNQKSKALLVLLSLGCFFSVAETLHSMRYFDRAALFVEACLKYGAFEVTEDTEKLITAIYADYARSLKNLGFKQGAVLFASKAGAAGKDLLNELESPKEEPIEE
# Sequence of UniProt Q9P253 (Q9P253 whole entry, looked up): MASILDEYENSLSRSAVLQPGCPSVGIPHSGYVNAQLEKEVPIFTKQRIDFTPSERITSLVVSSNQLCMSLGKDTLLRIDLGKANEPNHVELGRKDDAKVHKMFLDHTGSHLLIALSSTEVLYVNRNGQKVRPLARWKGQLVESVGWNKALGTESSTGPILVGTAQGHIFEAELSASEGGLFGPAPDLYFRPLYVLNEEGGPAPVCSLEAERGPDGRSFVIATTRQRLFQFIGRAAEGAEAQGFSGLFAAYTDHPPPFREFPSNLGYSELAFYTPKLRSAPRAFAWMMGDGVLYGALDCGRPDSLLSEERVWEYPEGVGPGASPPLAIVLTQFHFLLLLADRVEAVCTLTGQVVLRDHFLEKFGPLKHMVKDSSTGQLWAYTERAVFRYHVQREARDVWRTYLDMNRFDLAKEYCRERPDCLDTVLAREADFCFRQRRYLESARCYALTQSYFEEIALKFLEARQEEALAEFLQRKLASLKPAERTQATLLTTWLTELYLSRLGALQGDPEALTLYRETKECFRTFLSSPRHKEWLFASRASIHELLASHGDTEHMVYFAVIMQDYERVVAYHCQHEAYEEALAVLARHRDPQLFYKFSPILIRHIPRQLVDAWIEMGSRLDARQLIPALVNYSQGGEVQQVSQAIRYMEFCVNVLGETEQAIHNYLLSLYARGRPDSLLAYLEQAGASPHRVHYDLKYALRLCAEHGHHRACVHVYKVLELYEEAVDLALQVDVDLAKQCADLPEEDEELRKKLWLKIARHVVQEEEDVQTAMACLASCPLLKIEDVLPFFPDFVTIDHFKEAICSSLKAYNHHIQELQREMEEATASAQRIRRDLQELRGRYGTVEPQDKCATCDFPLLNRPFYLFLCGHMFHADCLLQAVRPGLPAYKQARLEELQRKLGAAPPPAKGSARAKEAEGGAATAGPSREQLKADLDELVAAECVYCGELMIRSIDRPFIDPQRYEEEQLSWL
# Sequence of UniProt Q9BQB6 (Q9BQB6 whole entry, looked up): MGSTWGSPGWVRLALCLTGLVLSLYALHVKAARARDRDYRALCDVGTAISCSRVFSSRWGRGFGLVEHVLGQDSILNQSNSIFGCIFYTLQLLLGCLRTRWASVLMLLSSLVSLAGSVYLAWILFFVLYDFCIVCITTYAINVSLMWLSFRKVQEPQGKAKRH
# Sequence of UniProt O43396 (O43396 whole entry, looked up): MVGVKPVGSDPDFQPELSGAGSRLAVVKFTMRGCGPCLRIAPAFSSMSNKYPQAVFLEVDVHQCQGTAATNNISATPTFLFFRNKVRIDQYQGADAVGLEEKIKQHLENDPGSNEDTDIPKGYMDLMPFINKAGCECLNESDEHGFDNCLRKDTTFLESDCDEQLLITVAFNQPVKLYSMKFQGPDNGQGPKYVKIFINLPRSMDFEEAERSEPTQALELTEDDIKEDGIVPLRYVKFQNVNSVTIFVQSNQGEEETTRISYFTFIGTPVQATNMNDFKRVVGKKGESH
row,Target,log2 fold change
1,TMEM8A (UniProt Q9HCN3),0.017 (inactive)
2,VPS41 (UniProt P49754),-0.028 (inactive)
3,VPS28 (UniProt Q9UK41),-0.075 (inactive)
4,VPS35L (UniProt Q7Z3J2),-0.046 (inactive)
5,USP7 (UniProt Q93009),-0.165 (inactive)
6,WDR11 (UniProt Q9BZH6),-0.076 (inactive)
7,VAMP7 (UniProt P51809),0.007 (inactive)
8,TRAPPC13 isoform 5 (UniProt A5PLN9),-0.055 (inactive)
9,UBC (UniProt P0CG48),0.023 (inactive)
10,UBE2Q1 (UniProt Q7Z7E8),-0.041 (inactive)
11,TOP2A isoform 4 (UniProt P11388),0.157 (inactive)
12,TMEM106B (UniProt Q9NUM4),0.039 (inactive)
13,TMEM223 (UniProt A0PJW6),0.069 (inactive)
14,TRAM1 (UniProt Q15629),-0.167 (inactive)
15,TNFRSF8 (UniProt P28908),0.012 (inactive)
16,TRMT10C (UniProt Q7L0Y3),-0.018 (inactive)
17,TXNL1 (UniProt O43396),0.005 (inactive)
18,VPS18 (UniProt Q9P253),0.014 (inactive)

row,Target,log2 fold change
1,XRCC5 (UniProt P13010),-0.136 (inactive)
2,VKORC1 (UniProt Q9BQB6),-0.058 (inactive)
3,UBIAD1 (UniProt Q9Y5Z9),0.012 (inactive)
4,TMEM164 (UniProt Q5U3C3),-0.195 (inactive)
5,VPS16 (UniProt Q9H269),-0.188 (inactive)
6,VTI1A (UniProt Q96AJ9),0.032 (inactive)
7,"VARS2, A0A0G2JL52",-0.006 (inactive)
8,WEE1 (UniProt P30291),0.116 (inactive)
9,TMEM208 (UniProt Q9BTX3),-0.101 (inactive)
10,TNNC2 (UniProt P02585),0.043 (inactive)
11,USP48 isoform 8 (UniProt Q86UV5),-0.073 (inactive)
12,TRIM44 (UniProt Q96DX7),-0.027 (inactive)
13,WARS1 (UniProt G3V227),0.09 (inactive)
14,UPF3B (UniProt Q9BZI7),0.259 (inactive)
15,VPS51 (UniProt Q9UID3),-0.047 (inactive)
16,TRAPPC11 (UniProt Q7Z392),0.004 (inactive)
17,TSEN2 (UniProt Q8NCE0),-0.05 (inactive)
18,XIAP (UniProt P98170),0.05 (inactive)

# Compound: CC1=C(SC2=C1C(=N[C@H](C3=NN=C(N32)C)CC(=O)N)C4=CC=C(C=C4)Cl)C
# Assay: as above
# How it was run: as §1
row,Target,log2 fold change
1,TMEM8A (UniProt Q9HCN3),0.038 (inactive)
2,VPS41 (UniProt P49754),0.06 (inactive)
3,VPS28 (UniProt Q9UK41),0.023 (inactive)
4,VPS35L (UniProt Q7Z3J2),-0.13 (inactive)
5,USP7 (UniProt Q93009),0.026 (inactive)
6,WDR11 (UniProt Q9BZH6),0.067 (inactive)
7,VAMP7 (UniProt P51809),0.044 (inactive)
8,TRAPPC13 isoform 5 (UniProt A5PLN9),0.154 (inactive)
9,UBC (UniProt P0CG48),0.087 (inactive)
10,UBE2Q1 (UniProt Q7Z7E8),0.061 (inactive)
11,TOP2A isoform 4 (UniProt P11388),-0.322 (inactive)
12,TMEM106B (UniProt Q9NUM4),-0.022 (inactive)
13,TMEM223 (UniProt A0PJW6),-0.045 (inactive)
14,TRAM1 (UniProt Q15629),-0.024 (inactive)
15,TNFRSF8 (UniProt P28908),0.053 (inactive)
16,TRMT10C (UniProt Q7L0Y3),0.029 (inactive)
17,TXNL1 (UniProt O43396),0.051 (inactive)
18,VPS18 (UniProt Q9P253),-0.052 (inactive)

row,Target,log2 fold change
1,XRCC5 (UniProt P13010),-0.019 (inactive)
2,VKORC1 (UniProt Q9BQB6),0.132 (inactive)
3,UBIAD1 (UniProt Q9Y5Z9),0.029 (inactive)
4,TMEM164 (UniProt Q5U3C3),-0.047 (inactive)
5,VPS16 (UniProt Q9H269),0.048 (inactive)
6,VTI1A (UniProt Q96AJ9),0.009 (inactive)
7,"VARS2, A0A0G2JL52",0.006 (inactive)
8,WEE1 (UniProt P30291),-0.031 (inactive)
9,TMEM208 (UniProt Q9BTX3),0.02 (inactive)
10,TNNC2 (UniProt P02585),0.004 (inactive)
11,USP48 isoform 8 (UniProt Q86UV5),0.106 (inactive)
12,TRIM44 (UniProt Q96DX7),0.008 (inactive)
13,WARS1 (UniProt G3V227),-0.089 (inactive)
14,UPF3B (UniProt Q9BZI7),-0.211 (inactive)
15,VPS51 (UniProt Q9UID3),0.026 (inactive)
16,TRAPPC11 (UniProt Q7Z392),0.117 (inactive)
17,TSEN2 (UniProt Q8NCE0),0 (inactive)
18,XIAP (UniProt P98170),0.003 (inactive)
